# Screening data as filed in PubChem BioAssay.
# KDM5B inh: KDM5B demethylase inhibition | KDM5B demethylase, FDH-coupled NADH fluorescence (FDH is formaldehyde dehydrogenase) | Potency, µM (top dose mostly 57.7 µM), actives largely listed as inhibitors | 220,000 compounds, 2.6% hits; active means well fitted inhibition curve with a large enough effect; further: 0% is about no effect; nearly all actives have a fitted effect of over 70% in size
#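 Compound dilutions met 200 nM (final) KDM5BΔAP for 10 min at room temperature before substrate addition. The substrate mix held 12.5 µM H3K4me3 with cofactors 25 µM α-ketoglutarate and 50 µM Fe²⁺. NADH signal gain over 30 min defined activity.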
# * hit, by the source's call; i = inactive; ! = not confirmed by another sample. The entries come from a sample that favours hits as a whole. Potency means the concentration at half of the fitted maximal effect.
SMILES,KDM5B inh
Cc1n[nH]c(C)c1CNC(=O)C1CCN(C(=O)c2ncn3c2COC(c2ccc(F)cc2)C3)CC1 (centres undefined),i
CN1C[C@@H](NC(=O)NCc2ccccc2)C[C@H]1c1nc(-c2cncnc2)no1,i
Cc1ccc(S(=O)(=O)N2CCC(OC3CCN(Cc4ccccc4)CC3)CC2)c(C)c1,i
CCC1(N2CCN(C(=O)c3ccc(Cl)s3)CC2)CCN(S(C)(=O)=O)C1 (centres undefined),i
COCCc1noc([C@@H]2CN(C3CCCCCC3)C[C@H]2CO)n1,i
Cc1cc(-c2cc3c(nc2-c2ccccc2)nc(C(=O)NCCN(C)C)n3C)ccn1,i
Cc1cc(C)cc(C(=O)N2CCN(C(=O)c3cccc4cccnc34)CC2)c1,i
O=C(NCC1Cn2cccc2C(=O)N1Cc1ccccc1)c1cccc2nccnc12 (centres undefined),i
O=C(c1cc(-c2ccc(F)cc2)n[nH]1)N1CCC(OCC2CC2)C1 (centres undefined),i
CCCN(C)C(=O)c1ccc(-c2nnc3ccc(NC(=O)C4CCC4)cn23)cc1,22.4µM*
O=C(CN1CCN(C(=O)c2cccc(I)c2)CC1)N1CCCCC1,i
Cn1cc(C(=O)NCCNS(=O)(=O)c2ccccc2)c2ccccc21,i
O=C1NCCCCCCN(S(=O)(=O)c2ccccc2)[C@H]2C[C@H](c3nc(-c4cccnc4)no3)C[C@@H]12,i
O=C(NCCc1cccnc1)c1cccc(F)c1,i
Cc1nn(CCC(=O)Nc2cccc(F)c2)c(=O)c(C#N)c1C,i
O=C(c1nc(-c2ccc(F)cc2)c2ccccn12)N1CCOCC1,31.6µM*
CCOc1cc2nc(-c3ccc(OC)c(OC)c3)nc(N3CCC(C(N)=O)CC3)c2cc1OC,i
CC(=O)c1ccccc1S(=O)(=O)NCC(=O)O,i
Cc1[nH]c2ccccc2c1C(=O)C(=O)NCC1CCC1,i
N#Cc1cccc(-c2cn3c(n2)N(C(=O)c2ccccn2)CCC3)c1,17.8µM*
C[N+]12CC[N+](C)(CC1)CC2,i
COC(=O)N/N=C/C(C)=C/c1ccccc1,i
Cc1ccc(C)c(Nc2nnc(-c3ccc(C)c(S(N)(=O)=O)c3)c3ccccc23)c1,i
CC(C)n1c(CNC(=O)C[C@H]2NC(=O)c3ccccc3NC2=O)nc2ccccc21,28.2µM*
Cc1ccccc1-c1cccc(CCOc2cnc3c(ccn3CC(=O)O)c2)c1,39.8µM*
SMILES,KDM5B inh
CCCNC(=O)CCNC(=O)NCc1nc2c(cnn2-c2ccccc2)c(=O)[nH]1,i
CSc1ccc(/C=C/C(=O)Nc2ccccc2Cc2ccccc2)cc1,i
CC1(C(=O)NC2CCOCC2)CN(Cc2ccccc2)Cc2ccc(Nc3ccccc3)nc21 (centres undefined),28.2µM*
COc1cc(OC)c(C2C3=C(CC(C)(C)CC3=O)Nc3ccccc3N2C(C)=O)cc1OC (centres undefined),i
Cc1cc(C(=O)NCC(C)C)ccc1N,i
CC(C)c1ccc(CC(=O)N2CCCc3ncc(C(=O)Nc4cccc(Cl)c4)cc32)cc1,28.2µM*
O=C(CC1CCCC1)N1CC[C@@]2(O)CCN(Cc3ccccn3)C[C@H]2C1,25.1µM*
CN1CCN(C(=O)[C@@H]2CCC[C@@H](NCc3cccc(Cl)c3)CN(C)C(=O)C2)CC1,i
CC(C)CNC(=O)c1ccc2c(c1)N(S(=O)(=O)c1ccccc1F)CC2,i
CC1CCCCN1C(=O)C1COC2(CCN(C(=O)c3ccco3)CC2)N1C(=O)c1ccccc1 (centres undefined),i
CCc1cccc2c(C(=O)CN3CCC(C(=O)N4CCCC4)CC3)c[nH]c12,i
O=C(NC1CCCCC1)O[C@@H]1CO[C@H]2[C@@H]1OC[C@@H]2NC(=O)c1ccccc1,i
CC(O)CCn1ccc2[nH]c(=O)c(C#N)cc2c1=O (centres undefined),i
O=C(Nc1ccc(F)c(Cl)c1)C1CCN(C(=O)c2ccc(F)cc2)CC1,i
CN(C)CCNC(=O)c1nc2nc(-c3ccccc3)c(-c3cccc(CO)c3)cc2n1C,10µM*
C#CCNC(=O)c1ccccc1NC(=O)c1cccc2cccnc12,i
CCOP(=O)(OCC)c1nc(C(c2ccccc2)c2ccccc2)oc1NCc1cccnc1,i
Fc1ccc(CN2CCC3(CC2)CC(c2cccnc2)=NO3)cc1,i
Cn1cccc1C(=O)N1CCC(Nc2cccnc2)C1 (centres undefined),i
CC(C)(C)c1ccc(OCC(=O)N(Cc2nc3ccccc3c(=O)[nH]2)CC2CCCO2)cc1 (centres undefined),i
O=C(Cn1nc(-c2ccccc2)c2ccccc2c1=O)N1CCOCC1,i
Cc1cc(C[C@@H]2COC[C@@H]2NC(=O)CCCn2cncn2)on1,i
Cc1ccc(NC(=O)Cn2c(N3CCc4ccccc4C3)nc(C)cc2=O)c(C)c1,i
COc1ccc(CNC(=O)[C@@H]2CCC[C@@H](NCc3cccc(Cl)c3)CN(C)C(=O)C2)cc1,i
O=C(NC1CC1)c1cc(-c2ccccc2)nc2ccccc12,i
SMILES,KDM5B inh
COc1ccc(CN2C(=O)COC[C@H]2C(=O)NCc2ccc(Cl)cc2)cc1OC,i
Cc1ccc(O)c(CN2CC[C@@H](c3ccc4ccccc4c3)[C@H](O)C2)n1,i
COc1ccc(-c2cccc(CCOc3cnc4c(ccn4CC(=O)O)c3)c2)c(C)c1,39.8µM*
Cc1ccc(-c2cc3c(ccn3C)c(C(=O)NCc3cccnc3)n2)cn1,i
COCCOC1CCN(C(=O)COc2ccc(C)cc2)CC1,i
O=C(NCCc1csc(-c2ncccn2)n1)C1NCCc2[nH]cnc21 (centres undefined),i
Cn1nc(C2CCNCC2)c2c(C(=O)NC3CC3)cc(C3CC3)nc21,89.1µM*
Nc1nc(N2CCOCC2)nc2c1C(C(=O)Nc1ccc(Br)cc1)CC(=O)N2 (centres undefined),i
O=C(NCCc1nc(Cc2ccccc2)no1)c1ccc2nccn2c1,17.8µM*
Cc1cccc(-c2ccc3c(c2)C(=O)N2CC[C@H](NC(=O)C4CCCC4)[C@H]2C(=O)N3)c1C,i
COc1ccccc1-n1c(=O)c2sccc2n(CC(=O)NC(C)CCc2ccccc2)c1=O (centres undefined),i
O=C(COc1ccc(F)cc1)N1CCCN(c2cc(-c3ccc(Br)cc3)[nH]n2)CC1,i
CC(C)(C)c1ccc(C(=O)NCCN2CCCC2)cc1,i
COCCNC(=O)Cc1c[nH]c2ncc(-c3ccc(OC)cc3)cc12,35.5µM*
COc1ccc(CCC(=O)N2CCC[C@H]2c2nc(-c3ccc(C)cc3)no2)cc1,i
CCc1ccccc1N(CC)C(=O)Cn1nc(Cc2cccnc2)c2ccccc2c1=O,i
O=C(NCCc1ccncc1)C1CC(=O)N(c2n[nH]c3cccc(F)c23)C1 (centres undefined),i
CC(OC(=O)/C=C/c1ccc2ccccc2n1)C(=O)NC1(C#N)CCCCC1 (centres undefined),i
CCOc1ccc(-c2cc3c(=O)n(CC(=O)NCc4ccc(F)cc4)ccn3n2)cc1,i
CN(C)C(=O)c1ccc2c(c1)N(C)C(CC(=O)Nc1ccc[nH]c1=O)CO2 (centres undefined),i
Cc1nn2c(c1-c1ccnn1C(C)C)N(C(=O)C(C)C)CCC2,i
COCc1noc(CNc2cc(-c3ccccc3F)nc3ccnn23)n1,i
CCCCNC(=O)c1cc(-c2ccc3c(c2)OCO3)on1,i
COc1ccc(CNC(=O)CCc2ncc(-c3ccccc3)o2)cc1,i
Cc1c(C)c(OC(=O)c2ccccc2)c(Cc2nc3ccccc3s2)c(C)c1O,i
CN(C)C[C@@H]1CN(C)C[C@H]1NS(=O)(=O)c1ccc(Cl)cc1,i
CCCOc1cccc(C2c3c(-c4c(C)cc(C)cc4O)n[nH]c3C(=O)N2CCO)c1 (centres undefined),i
CC(=O)N1CCC(Cc2nc(-c3ccccc3)n[nH]2)CC1,20µM*
COCC1(C(=O)N2CCOC(c3ccc4cc(OC)ccc4c3)C2)CCC1 (centres undefined),i
